# Screening results deposited in PubChem by National Center for Advancing Translational Sciences (NCATS).
# Sampled rows, rich in hits. Any-hit rate of the full collection: about 3.6%.
# pS6 MEF inh: Acumen qHTS Assay for Inhibitors of the mTORC1 Signaling Pathway in MEF (Tsc2-/-, p53-/-) Cells: Sytravon; Tsc2-/- p53-/- MEF, phospho-rpS6 immunofluorescence/PI, 24 h; Potency, µM (doses to about 38.3 µM), hits mostly inhibitors; hit rate 0.78% among 44,000; AID 493208, 2011; also: nearly all actives have a fitted effect of over 50% in size
#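 Plate MEFs (Tsc2-/-, p53-/-, empty vector) in DMEM/10% FBS; after 24 h add compound, incubate 24 h at 37 degree Celsius; fix in PFA/TX-100, block, stain phospho-rpS6 and 10 uM PI; scan at 488 nm; report % positive cells.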
# S16 viability: Cell viability qHTS assay in S16 Pmp22-F2sN cells. Potency, µM (top dose mostly 57.5 µM), usual class: cytotoxic. hit rate 0.48% among 43,000. S16 Pmp22-F2sN Schwann cells viability, CellTiter-Glo, 24 h; also: nearly all actives have a fitted effect of over 65% in size
#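 Seed 500-1,000 S16 Pmp22-F2sN cells per well in phenol-red-free DMEM with 10% heat-inactivated FBS; pin-add 23 nL compound; incubate 24 h at 37C; add CellTiter-Glo, wait 15 min protected from light; read luminescence.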
# HTT prom inh: Primary qHTS for Identification of Small Molecule Inhibitors of Huntingtin Promoter Activity; HEK293 HTT promoter firefly luciferase reporter, 24 h; Potency, µM (highest dose often 57.5 µM), most hits filed as inhibitors; hit rate 0.93% among 48,000; AID 1508623, 2021; also: nearly all actives have a fitted effect of over 50% in size
#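 HEK293 cells carrying firefly luciferase reporters were seeded at 2,500 per well in Opti-MEM and cultured for 24 h. They were then treated with compounds at up to 57.5 uM final for 24 h at 37 degrees C before Dual-Glo luminescence readout.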
# SKOV3 invasion: Primary qHTS assay for Inhibitors of ovarian cancer metastasis using an organotypic tumor microenvironment (TME) model; SKOV3ip1-GFP adhesion/invasion on 3D omental model, fluorescence; Potency, µM (highest dose often 45.8 µM), hits mostly inhibitors; hit rate 0.1% among 46,000; AID 1963576, 2024; also: nearly all actives have a fitted effect of over 65% in size
#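 A 3D layer of primary human omental fibroblasts, mesothelial cells, fibronectin and collagen I, grown 48 hr, received SKOV3ip1-GFP cells in serum-free medium plus compounds at 0.36-46 umol/L. After 2 hr RT and 16 hr 37 C, fixed adherent GFP cells were counted; normalized to DMSO and tomatine.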
# HTT-AS act: Primary qHTS for Identification of Small Molecule Activators of Huntingtin-Antisense Promoter Activity; hit rate 0.24% among 48,000; AID 1508624, 2021; Potency, µM (titrated, usually from 57.5 µM), actives largely listed as activators; HEK293 HTT-AS promoter firefly luciferase reporter, 24 h; response scale: percent change from vehicle, -100% = no light; also: nearly all actives have a fitted effect of over 55% in size
#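 Luminescence was read after Dual-Glo reagent and a 10 min room-temperature incubation. Values were normalized to vehicle (0% activity) and zero RLU (-100% activity). Reporter HEK293 cells had been exposed to compounds (up to 57.5 uM final) for 24 h.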
# PMP22 txn: Cell-based coincidence reporter assay to measure PMP22 gene transcription in S16 Pmp22-F2sN cells - Primary screen | hit rate 2% among 43,000 | S16 Pmp22-F2sN Schwann cells (luciferase reporters placed in the Pmp22 gene), FLuc/NLuc coincidence luminescence, 24 h | Potency, µM (series often up to 57.5 µM), actives largely listed as inhibitors; active = clear falling dose curves in both reporters; inconclusive = both reporters move, but less clearly or upward; inactive = either reporter flat; the % is the NLuc reporter signal
#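 Luminescent read-out of sequential FLuc and NLuc signals from a reporter embedded in the Pmp22 3' UTR of S16 Schwann cells, taken after 24 h compound exposure at 37C; compounds reducing both signals score as inhibitors of expression.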
# NLuc saturating: Biochemical NLuc saturation counterscreen for small molecule modulators of PMP22 gene expression - Nano-Glo assay. shares compounds with PMP22 txn. Secreted NLuc enzyme (filtered S16 cell medium), Nano-Glo luminescence. Potency, µM (titrated, usually from 57.5 µM), most hits filed as inhibitors. hit rate 4% among 690. AID 1508638, 2021
# NLuc Km ctr: Biochemical coelenterazine-based NLuc counterscreen for small molecule modulators of PMP22 gene expression - Km assay | shares compounds with PMP22 txn | secreted NLuc enzyme, coelenterazine luminescence, Km conditions | Potency, µM (top dose mostly 57.5 µM), hits mostly inhibitors | hit rate 5% among 690
# FLuc ctr PMP22: Biochemical FLuc counterscreen for small molecule modulators of PMP22 gene expression; shares compounds with PMP22 txn; purified P. pyralis FLuc, luminescence, 10 min; Potency, µM (series often up to 57.5 µM), most hits filed as inhibitors; 690 tested, under 10 active
# Target sequence (P08659 whole entry, looked up): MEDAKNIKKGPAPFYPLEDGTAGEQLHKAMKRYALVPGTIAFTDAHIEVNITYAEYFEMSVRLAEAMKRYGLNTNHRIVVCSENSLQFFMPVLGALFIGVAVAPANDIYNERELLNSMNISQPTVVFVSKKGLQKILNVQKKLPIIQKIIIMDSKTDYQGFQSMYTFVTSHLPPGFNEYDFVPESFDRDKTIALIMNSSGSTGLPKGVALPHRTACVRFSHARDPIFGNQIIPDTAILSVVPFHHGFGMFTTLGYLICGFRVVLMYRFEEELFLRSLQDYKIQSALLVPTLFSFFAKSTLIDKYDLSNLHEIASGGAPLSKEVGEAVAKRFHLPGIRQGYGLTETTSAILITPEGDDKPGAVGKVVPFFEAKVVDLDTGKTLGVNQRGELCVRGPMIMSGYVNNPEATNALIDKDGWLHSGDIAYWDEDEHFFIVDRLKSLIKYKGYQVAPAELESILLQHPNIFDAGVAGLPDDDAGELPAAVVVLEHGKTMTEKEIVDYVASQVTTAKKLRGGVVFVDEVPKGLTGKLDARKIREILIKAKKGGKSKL
# S16 viab conf: Cell viability qHTS assay in S16 Pmp22-F2sN cells - Confirmatory screen; shares compounds with PMP22 txn; S16 Schwann cells viability, CellTiter-Glo ATP luminescence, 24 h; Potency, µM (doses to about 57.5 µM), usual class: cytotoxic; hit rate 7% among 690; AID 1508641, 2021
# PMP22 txn cnf: Cell-based coincidence reporter assay to measure PMP22 gene transcription in S16 Pmp22-F2sN cells - Confirmatory screen; hit rate 22% among 690; S16 Schwann cells Pmp22-F2sN, dual luciferase, 24 h; shares compounds with PMP22 txn; Potency, µM (doses to about 57.5 µM), usual class: inhibitors; active = clear falling dose curves in both reporters; inconclusive = both reporters move, but less clearly or upward; inactive = either reporter flat; the % is the FLuc reporter signal
# PMP22 HiBiT cnf: Cell-based HiBiT reporter assay to measure PMP22 protein expression in S16 Pmp22-HiBiT cells - Confirmatory screen; shares compounds with PMP22 txn; S16 Schwann cells Pmp22-HiBiT, luminescence, 48 h; Potency, µM (doses to about 27.9 µM), actives largely listed as inhibitors; 95 tested, under 10 active; AID 1508647, 2021
# Target sequence (P25094 whole entry, looked up): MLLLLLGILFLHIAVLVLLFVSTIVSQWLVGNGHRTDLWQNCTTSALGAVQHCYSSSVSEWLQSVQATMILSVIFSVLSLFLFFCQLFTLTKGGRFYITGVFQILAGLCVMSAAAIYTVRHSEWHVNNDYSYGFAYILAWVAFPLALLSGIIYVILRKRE
# A number is an active result; 0 = inactive; ? = inconclusive; - = no result shown; [ ] = dose if it differs, or a comment. Unless noted, calls follow the shape of the dose curve; as a rule, active = well fitted curve in the direction sought with a large enough effect; inconclusive = small, poorly fitted or top-dose-only effect, or another doubt; inactive = no such curve, though single readings can be large; an effect the other way counts as inactive or inconclusive.
SMILES,pS6 MEF inh,S16 viability,HTT prom inh,SKOV3 invasion,HTT-AS act,PMP22 txn,NLuc saturating,NLuc Km ctr,FLuc ctr PMP22,S16 viab conf,PMP22 txn cnf,others
COc1ccccc1-c1nc2c(c(SCC(=O)Nc3ccc(C)c(C)c3)n1)Cc1c(CO)cnc(C)c1O2,0,0,?,0,0,17µM,?,?,0,0,?,
O=C(CSc1ncc2c(n1)-c1ccccc1N(Cc1ccc(F)cc1)S2(=O)=O)NCCc1ccccc1,0,0,0,0,0,18µM,0,0,0,?,?,
Cc1cccc(NC(=O)Cn2c(=O)c3cccn3c3ccccc32)c1C,?,0,0,0,0,?,0,0,0,0,0,
O=S(=O)(c1cccc(Cl)c1)c1nnn2c1nc(NC1CCCCCC1)c1sccc12,0,0,0,0,0,10µM,0,0,0,0,?,
CCOC(=O)C1CCN(c2nc(-c3ccc(Br)cc3)nc3ccccc23)CC1,0,?,?,0,0,15µM,0,0,0,0,0,
COc1ccc(N2CCN(S(=O)(=O)CCNC(=O)Cc3ccc(-c4ccccc4)cc3)CC2)cc1,0,0,0,0,0,10µM,0,0,0,0,0,
CCn1c(-c2ccc(S(=O)(=O)N3CCOCC3)cc2)csc1=Nc1ccc(C)c(Cl)c1,0,0,0,0,0,?,-,-,-,-,-,
COC(=O)Nc1ccc(-c2nc(N3CCOCC3)c3cnn(C4CCN(C(=O)OC)CC4)c3n2)cc1,-,-,0,0,0,-,-,-,-,-,-,
NC[C@H]1O[C@H](O[C@H]2[C@@H](O)[C@@H](O[C@H]3O[C@H](CO)[C@@H](O)[C@H](N)[C@@H]3O)[C@H](N)C[C@@H]2N)[C@H](N)C[C@H]1O,-,-,0,0,0,-,-,-,-,-,-,
CC1=Nc2cc(C(=O)NC3CCCC3)ccc2Sc2ccc(C)cc21,?,0,?,0,0,7.8µM,0,0,0,0,?,
COc1cccc2cc(-c3nc(C4CCC(C(=O)O)CC4)n4ncnc(N)c34)[nH]c12 (centres undefined),-,-,?,0,0,-,-,-,-,-,-,
COc1c(Cl)cc(Cl)cc1/C=C(\C#N)c1nc2ccccc2[nH]1,0,?,0,0,0,11.3µM,?,?,0,0,?,
COc1cccc(NC(=O)CSc2ncc3c(n2)-c2ccc(Cl)cc2N(C)S3(=O)=O)c1,0,0,0,0,0,2.5µM,0,0,0,0,?,
O=C(CSC1=Nc2ccccc2N=C(c2ccc(F)cc2)C1)Nc1ccccc1,0,0,0,0,0,0,-,-,-,-,-,
CN[C@@H]1C[C@H]2O[C@@](C)([C@H]1OC)n1c3ccccc3c3c4c(c5c6ccccc6n2c5c31)C(=O)N[C@H]4O,-,-,?,0,0,-,-,-,-,-,-,
CC1(C)C(N(O)C(=O)Nc2ccc(Cl)cc2)N(c2ccc(Cl)cc2)C(=O)N1CC(=O)NN=CC=Cc1ccc([N+](=O)[O-])o1 (centres undefined),-,-,?,0,0,-,-,-,-,-,-,
COc1ccc(-c2noc(CSc3nnc(-c4ccncc4)n3-c3ccc(C)c(C)c3)n2)cc1,0,0,0,0,0,13µM,?,?,0,?,?,
CC(C)C(C)C=CC(C)C1CCC2C3=CC=C4CC(O)CCC4(C)C3CCC21C (centres undefined),-,-,?,0,0,-,-,-,-,-,-,
COc1ccc(Br)c2c1-c1nc(NC(=O)c3cccc(C)c3)sc1C2,0,0,0,0,0,11µM,?,0,0,0,?,PMP22 HiBiT cnf=0
CC1(C)SCCN(S(=O)(=O)c2ccc(OCC#CCO)cc2)[C@@H]1C(=O)NO,-,-,0,0,0,-,-,-,-,-,-,
CC(C)(O)c1cc2nc(-c3cnc(N)nc3)nc(N3CCOCC3)c2s1,-,-,?,0,0,-,-,-,-,-,-,
Cc1ccc2nc(N3CCC(C(=O)NCc4ccc(F)cc4)CC3)[nH]c2c1,0,0,0,0,0,0,-,-,-,-,-,
Cc1ncc(CO)c2c1Oc1nc(-c3ccc(Cl)cc3)nc(SCC(=O)N3CCCCC3)c1C2,0,?,0,0,0,?,-,-,-,-,-,
CCN(CC)CCNC(=O)c1cc(-c2ccc(Br)s2)nc2ccccc12,?,32µM,0,10µM,0,20µM,0,?,0,?,17µM,PMP22 HiBiT cnf=0
Cc1cccc(N2CCN(S(=O)(=O)c3ccc4c(c3)CCCN4C(=O)C3CCC3)CC2)c1C,0,0,?,0,0,16µM,0,0,0,0,?,
CCC(=O)N1CCc2cc(Br)cc(S(=O)(=O)N3CCCC(C(=O)NCc4cccc(OC)c4)C3)c21 (centres undefined),0,0,0,0,0,14µM,0,0,0,0,0,
C=CC(=O)Nc1cccc(Sc2nc(Nc3ccc(N4CCN(C)CC4)cc3)ncc2Cl)c1,-,-,0,?,0,-,-,-,-,-,-,
